From PubChem BioAssay AID488789 (Broad Institute, 2010) come the findings set out here.

Entries with a potency or affinity are not part of this list. Results filed as inconclusive are left out. Unmarked numbers belong to inactive results.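 How the source made its calls: active means samples whose fitted half-maximal inhibition concentration is no more than ten times the top valid dose tested; inconclusive means flat response between -70 and -30, or invalid curve fit; inactive means flat within 30 of zero, potency above limit, or signal rising.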

In the assay the target is Trypsin (Sus scrofa) (UniProt P00761). Kind of assay: trypsin protease activity blockade – biochemical, quenched peptide fluorescence, cherry-pick, selectivity assay for Rce1 protease inhibitor project, dose response (AID 488789). The following applies: porcine trypsin, quenched peptide cleavage fluorescence; series mostly up to 10 µM; activity change, negative = inhibition: at the top concentration.
Chain of Trypsin (Sus scrofa) (P00761 whole entry, looked up): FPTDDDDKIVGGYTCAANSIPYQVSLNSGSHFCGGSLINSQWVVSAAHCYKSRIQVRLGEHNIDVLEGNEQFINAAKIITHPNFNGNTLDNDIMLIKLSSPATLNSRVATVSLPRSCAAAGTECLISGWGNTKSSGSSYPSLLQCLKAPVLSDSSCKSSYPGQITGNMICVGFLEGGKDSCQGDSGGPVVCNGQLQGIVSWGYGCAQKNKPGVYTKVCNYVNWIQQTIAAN
Turning to `CCCN(CCC)CCNC(=O)c1cc2c(-c3ccc(Cl)cc3)nn(C)c2s1`, the “activity change, negative = inhibition” value was 5.01%.
`COc1ccc(NS(=O)(=O)c2c(C)cc(C)cc2C)cc1`: the “activity change, negative = inhibition” value was 3.93%.
For `O=C(O)c1ccc(N/N=C/c2ccc(-c3ccccc3Cl)o2)cc1` the value was 0.708%; for `O=C(CC1(O)C(=O)N(C/C=C/c2ccccc2)c2ccccc21)c1ccccn1` (stereo not drawn), 5.45%; for `CCC(C)(C)c1ccc(OCCCC[n+]2cccc(C)c2)c(C(C)(C)CC)c1`, 15.5%.
The value for `COc1ccc(-n2nc(C(=O)NCC(=O)N3CCC(C)CC3)c3ccccc3c2=O)cc1` was 3.6%.
The value for `O=C(c1cnc(Cl)c(Cl)c1)N1CCC(Cc2ccccc2)CC1` was 5.08%; that for `CCCCCCCCNC(C)C(O)c1ccc(SC(C)C)cc1` (stereo not drawn) was 3.86%; that for `Cc1ccc(OCCN2C(=O)C(=O)c3cc(C)ccc32)cc1` was 2.64%.
With `CCC(COC)NC(=O)CCc1nnc(Cc2cccc(C(F)(F)F)c2)o1` (stereo not drawn), the “activity change, negative = inhibition” value is 3.73%.
On to `CCN1CCN(c2ccc(NC(=O)c3cccc(OCc4ccccc4)c3)cc2)CC1`, for which the “activity change, negative = inhibition” value was 0.479%.
As for `COc1cccc(NC(=O)Nc2cccn(Cc3ccc(C)cc3)c2=O)c1`, the “activity change, negative = inhibition” value was 5.65%.
With `CC(=O)NC(Cc1c[nH]c2ccccc12)C(=O)O` (stereo not drawn), the “activity change, negative = inhibition” value was 9.84%.
The value for `O=C1CCN(Cc2ccccc2)CCN1[C@H](CSc1ccccc1)Cc1ccccc1` was 11%.
In the case of `CC(C)CC(=O)NC(=S)Nc1ccc(S(=O)(=O)Nc2nccs2)cc1`, the “activity change, negative = inhibition” value is 3.91%.
The value for `CN(C)CC(C)(C)CNC(=S)NCc1ccc2c(c1)OCO2` was 17.4%; that for `CC1(c2nnc(-c3cccc(Cl)c3)o2)CC(c2cccc(F)c2)=NO1` (stereo not drawn) was 5.97%; that for `CCCCOC(=O)Nc1nc(C)c(C(=O)OCC)s1` was -2.2%.
For `COc1cccc(/C=N/NC(=O)c2nnn(-c3nonc3N)c2C(C)C)c1OCc1ccc(F)cc1` the value was 5.63%; for `CSc1ccc(/C=C/C(=O)OCC(=O)NC(C)C)cc1`, 3.28%; for `COc1cccc(-c2csc(N3CCN(C(=O)NC45CC6CC(CC(C6)C4)C5)CC3)n2)c1`, 13.1%.
For `CCCCCCCCCCC[N+](C)(C)CC/C=C1/c2ccccc2Sc2ccc(Cl)cc21`, the “activity change, negative = inhibition” value is -9.31%.
The value for `Cc1cc(C)cc(N2CC(O)=C(c3nc4ccccc4c(=O)[nH]3)C2=N)c1` was -4.42%; that for `COc1cccc(C(=O)Nc2nnc(SCC(=O)NC3CCCC3)s2)c1` was -6.24%.
For `CCN(Cc1ccccc1)c1ccc(/C=N/N=C(N)N)cc1` the value was 3.18%; for `CN1CCN(C(=S)NC(=O)c2ccccc2Cl)CC1`, 2.37%; for `N/C(Cc1ccc([N+](=O)[O-])cc1)=N\OC(=O)c1ccc2ccccc2c1`, 17.9%.
In the case of `C/C(CC1(O)C(=O)Nc2ccccc21)=N\O` (stereo not drawn), the “activity change, negative = inhibition” value was 30.9%.
For `CC1(C)CC2CC(C)(CN2S(=O)(=O)c2ccc(N)cc2)C1` (stereo not drawn) the value was -1.27%.
The value for `CCc1cc(=O)oc2cc(OCC(=O)N3CCC(C(=O)O)CC3)ccc12` was -6.59%; that for `CC(=O)c1c(C)oc2ccc(NS(=O)(=O)c3ccc(C(=O)O)cc3)cc12` was 24%.
As for `Cc1cc(NS(=O)(=O)c2ccccc2)c([N+](=O)[O-])cc1C`, the “activity change, negative = inhibition” value was -5.69%.
The value for `CCC(C)(C)c1ccc(OCCCC[n+]2cccc(C)c2C)c(C(C)(C)CC)c1` was -5.25%; that for `COc1ccc(-c2nc3ncccc3o2)cc1NC(=O)c1ccco1` was 1.35%; that for `CCOc1cccc(-c2nn(-c3ccccc3)cc2/C=C(/C#N)C(=O)NCCCn2ccnc2)c1` was 4.11%.
For `CCOC(=O)[C@@H]1[C@H]2COc3ccc(Br)cc3[C@@H]2N2C(=O)N(c3cccc(Cl)c3)C(=O)[C@]12C` the value was 4.84%; for `CSc1nnc(-c2sc(-c3ccccc3)nc2C)n1C`, 12.8%.
Take `O=C(COC(=O)c1ccccc1Cc1ccccc1)NC1CCS(=O)(=O)C1` (stereo not drawn): the “activity change, negative = inhibition” value was -2.02%.
